Laboratory results published in PubChem BioAssay AID932 (The Scripps Research Institute Molecular Screening Center, 2007).
The whole screen tested about 200,000 compounds, of which about 5,100 (2.5%) were called active. For the sample, actives were picked, then their nearest neighbours and some compounds at random. Unmarked numbers belong to inactive results.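 Rule for the calls: active = activation above the screen-wide mean activation plus 3 SD (cut at about 130% in these data); inactive = the rest.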

Experiment: STAT1 signaling activators, primary screen, cell-based, HTS, luciferase reporter (AID 932);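 note: raw ratio to IFN-gamma control signal so 100% means no change and 0% no light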
Conditions: NIH 3T3 STAT1-luciferase reporter, IFN-gamma, luminescence; at 5.5 µM; active compounds read high; 100% = IFN-gamma alone, no compound

Row | Compound | activation (% of control)
1 | O=C(O)c1ccc(NC(=O)C2CCCCC2)cc1 | 99.3%
2 | O=C(N/N=C/C=C/c1ccco1)c1cccs1 | 127%
3 | Cc1cc(C(=O)NCCCc2ccccc2)no1 | 110%
4 | CCC(O)C1CCN(Cc2cn(-c3ccc(OC)cc3)nc2-c2cccc(F)c2)CC1 (stereo not drawn) | 107%
5 | N#Cc1c(N)nc2c(c1N)CC(C(F)(F)F)O2 (stereo not drawn) | 92.8%
6 | COc1ccc(Br)cc1CN(C)CC(=O)Nc1cc(Cl)cc(Cl)c1 | 105%
7 | Cc1cc(C)cc(N(CC(=O)NCCSCc2ccco2)S(C)(=O)=O)c1 | 102%
8 | C/C(=N\NC(=O)OC(C)(C)C)c1ccc[nH]1 | 130% (active)
9 | CC(C)C(=O)Nc1ccc(C(=O)NNC(=O)c2cccs2)cc1 | 102%
10 | O=C(NNC(=S)Nc1ccc(Br)cc1Cl)c1ccco1 | 140% (active)
11 | COc1cccc(NCCC(=O)c2cccc([N+](=O)[O-])c2)c1 | 116%
12 | CC(NC(=O)Nc1ccccc1)C(c1cccs1)N1CCN(c2ccccc2)CC1 (stereo not drawn) | 87%
13 | COC(=O)c1ccccc1SC1CC(=O)N(c2cccc(C)c2)C1=O (stereo not drawn) | 94.5%
14 | COc1cccc2sc(Nc3nc(C)c(C(C)=O)s3)nc12 | 112%
15 | O=C(Cn1ncc(N2CCCC2)c(Br)c1=O)c1ccc(Cl)cc1 | 130% (active)
16 | CC(C)c1ccc(NC(=O)NC2CCCCC2)cc1 | 180% (active)
17 | COc1ccc(-c2csc(Nc3ccccn3)n2)cc1 | 110%
18 | O=C(Nc1ccccc1)c1ccc2c(c1)OCO2 | 110%
19 | CC1CN(/C=C/C(=O)C(F)(F)F)CC(C)O1 (stereo not drawn) | 95.8%
20 | Cn1cccc1C(C#N)c1ccccc1C#N (stereo not drawn) | 100%
21 | CNC(=O)CSc1nnnn1-c1ccc(C)cc1C | 97.7%
22 | CCNC(=S)N1CCC(c2nc3cc(C)c(C)cc3[nH]2)CC1 | 96.7%
23 | CC(C)C(c1nnnn1C(C)(C)C)N1CCN(Cc2cccnc2)CC1 (stereo not drawn) | 98.8%
24 | Nc1nc(NCCCN2CCOCC2)nc(Nc2ccccc2)c1[N+](=O)[O-] | 103%
25 | COc1ccc(/C=C/C(=O)Nc2cccnc2)cc1OC | 112%

Row | Compound | activation (% of control)
26 | CCCCCC(=O)Nc1ccc(-c2cn3cccnc3n2)cc1 | 103%
27 | C=CCNC(=O)COC(=O)c1ccccc1C(=O)N(C)C1CCCCC1 | 95.6%
28 | Cc1ccc(NC(=S)Nc2ncccc2C)c(C)c1 | 134% (active)
29 | CCc1nnc(NC(=O)Cc2cccs2)s1 | 98.1%
30 | COc1cc(C(=O)N[C@@H](C)C(=O)NCc2ccco2)cc(OC)c1OC | 102%
31 | CCOC(=O)C1CCN(CCC(=O)Nc2cccc(C)c2)CC1 | 98.8%
32 | C#CCOCCOCCOCCNc1nc(N2CCN(C(=O)[C@H](C(C)C)n3cc(CCO)nn3)CC2)nc(N2CCN(C(=O)[C@H]([C@@H](C)CC)n3cc(CCCN=C(N)N)nn3)CC2)n1 | 100%
33 | Cc1nn(-c2ccccc2)c(NC(=O)c2cccs2)c(-c2ccc(Cl)cc2)c1=O | 107%
34 | CC1CCCCC1NC(=O)CN1CCC(O)(c2ccc3c(c2)OCO3)CC1 (stereo not drawn) | 102%
35 | CCOC(=O)c1c(C)n(C)c2ccc(OC)c(NS(=O)(=O)CC)c12 | 111%
36 | CN(Cc1nc2ccc(F)cc2[nH]1)Cc1nc(CC2CC2)no1 | 107%
37 | Cc1cccc(NC(=O)c2ccc3ccccc3n2)n1 | 131% (active)
38 | Cc1ccc(N(C(=O)c2ccc(S(=O)(=O)N(C)C)cc2)C2C=CS(=O)(=O)C2)cc1 (stereo not drawn) | 96.7%
39 | Clc1cccc(N=C2NN=C(c3ccc4c(c3)OCCO4)CS2)c1 | 148% (active)
40 | CN(c1ccc(C(=O)NCCC2=CCCCC2)cc1)S(C)(=O)=O | 158% (active)
41 | COc1ccc(-c2csc(NC(=O)COC(=O)c3ccc(Br)o3)n2)cc1 | 129% (active)
42 | CC1=NN(c2ccccc2)C(=O)C1C(=O)c1ccc([N+](=O)[O-])cc1 (stereo not drawn) | 94.7%
43 | CCc1nc(Nc2ccc3nccnc3c2)c2oc3ccccc3c2n1 | 98.2%
44 | Cc1c(Cl)cnc(NC(=O)COC(=O)c2ccc(S(=O)(=O)NCc3ccco3)cc2)c1Cl | 101%
45 | Cc1ccc(SCCN2C(=O)NC(C)(C)C2=O)cc1 | 103%
46 | CCOC(=O)N1CCN(C(=S)Nc2ccc(C)cc2C)CC1 | 96.2%
47 | Cc1ccc(C(=O)COC(=O)c2cccc(N3C(=O)c4c(C)nc5ccccc5c4C3=O)c2)cc1C | 149% (active)
48 | Cc1ccccc1NC(=O)NNC(=O)OC(C)(C)C | 103%
49 | C/C(=N\Nc1ncc(Cl)cc1Cl)c1ccc(S(=O)(=O)NCc2ccco2)cc1 | 131% (active)
50 | COc1ccc(/C=N/Nc2nc3ccccc3c(=O)[nH]2)cc1 | 155% (active)

Row | Compound | activation (% of control)
51 | O=C(CCS(=O)(=O)c1cccc2nsnc12)N1CCN(c2ccccc2F)CC1 | 106%
52 | COc1ccc(NC(=S)NCCNC(C)=O)cc1 | 103%
53 | c1ccc2[nH]c(NCCN3CCOCC3)nc2c1 | 99.9%
54 | COc1ccc(NC(=O)c2ccc(C#CC(C)(C)O)cc2)cc1 | 106%
55 | CCOC(=O)c1ccc[n+](CC(=O)Nc2ccccc2OC(F)F)c1 | 98.5%
56 | CC(C)c1nc(CNC(=O)CC2C(=O)NCCN2Cc2ccoc2)cs1 (stereo not drawn) | 101%
57 | Cc1cc2nc(SCCN3CCOCC3)[nH]c2cc1C | 152% (active)
58 | O=C(Nc1ccc(Cl)cc1)c1ccsn1 | 145% (active)
59 | O=C1CC(c2cccc(Cl)c2)CC(O)=C1C=Nc1ccccc1 (stereo not drawn) | 99.6%
60 | Cc1nnc(SCC(=O)N2CCc3ccccc32)n1-c1ccccc1 | 100%
61 | Cc1ccc(C(=O)N/C(=C/c2cccs2)C(=O)NCC2CCCO2)cc1 (stereo not drawn) | 99.5%
62 | CCN(c1ccc(NC(=O)COC(=O)CCc2nc3ccccc3n2-c2ccccc2)cc1)C(C)C | 99.5%
63 | O=C(CC12CC3CC(CC(C3)C1)C2)NCc1ccco1 | 97.2%
64 | O=C(CSc1nnc(-c2cnccn2)n1Cc1ccco1)c1ccc(Cl)c(Cl)c1 | 94.7%
65 | Cc1nn(-c2ccc([N+](=O)[O-])cc2)c(N)c1-c1ccccc1 | 164% (active)
66 | COc1ccc(C(=S)Nc2ccccc2)cc1 | 118%
67 | Cc1occc1C(=O)NNC(=S)NCC(C)C | 102%
68 | CCOC(=O)c1ccc(NC2Nc3cc(C)nn3S2)cc1 (stereo not drawn) | 102%
69 | COc1cccc(C(=O)NNC(=O)c2ccccc2Br)c1 | 98.2%
70 | Cc1noc(C)c1CCC(=O)O | 95.1%
71 | COc1ccc2nc(SCc3ccccc3)nc(C)c2c1 | 188% (active)
72 | Cc1ccccc1Nc1nc(N)nc(CSc2nnc3ccccn23)n1 | 120%
73 | CN(C)S(=O)(=O)N1CCN(c2ccc([N+](=O)[O-])cc2)CC1 | 110%
74 | C/C(=N\NC(=S)NC(C)C)c1ccc(C(C)(C)C)cc1 | 94.3%
75 | Cc1cc(C)nc(NS(=O)(=O)c2ccc(N/C=C\C(=O)c3cccs3)cc2)n1 | 135% (active)

Row | Compound | activation (% of control)
76 | O=C(Nc1nnc(C2CC2)s1)c1ccccn1 | 129% (active)
77 | COc1ccccc1-n1c(C)nc2cc(C(=O)NCc3ccc4c(c3)OCO4)ccc21 | 98.5%
78 | CCOC(=O)CCNC(=O)N1CCCC(C(=O)c2ccccc2SC)C1 (stereo not drawn) | 92.5%
79 | COc1cc(-c2nc(-c3ccncc3)no2)cc(OC)c1OC | 97.3%
80 | O=C(Cc1nn[nH]n1)NCCC1=CCCCC1 | 94.3%
81 | CN(C)/C=C/C(=O)c1cnc2sccn2c1=O | 105%
82 | COCCN(CCOC)C(=S)Nc1ccccc1Cl | 91.7%
83 | Cc1ccc(/C=C/C(=O)Nc2ccc([N+](=O)[O-])c(NC(=O)/C=C/c3ccc(C)o3)c2)o1 | 101%
84 | COc1ccc(C(=O)NC2CCN(C(=S)NCCc3ccccc3)CC2)cc1 | 91.9%
85 | CCOc1cccc(C(=O)Nc2cccnc2)c1 | 101%
86 | COCCn1c(N)c(N(Cc2ccccc2)C(=O)C2CCCCC2)c(=O)[nH]c1=O | 98%
87 | COc1ccc(C(C)=O)cc1CSc1nc2nc(C)cc(C)n2n1 | 93.7%
88 | COc1ccc(/C=C/C(=O)Nc2ccc3c(c2)OCCO3)cc1OC | 96.8%
89 | [O-][n+]1onc2c1CCc1[nH]c(-c3ccccc3)nc1-2 | 101%
90 | Cc1cccc(NC(=S)NC(=O)c2ccc(Br)o2)c1 | 125%
91 | CCOc1ccc(-c2nnc(-c3ccco3)o2)cc1 | 93.5%
92 | CC(=O)c1c(C)[nH]c(C(=O)OCC(=O)NCCC(C)C)c1C | 86.3%
93 | COc1cccc(CNC(=O)CCC2CCCN(C(=O)c3ccoc3C)C2)c1 (stereo not drawn) | 105%
94 | COCCNc1nc(N)c([N+](=O)[O-])c(NCCO)n1 | 114%
95 | CCOC(=O)C1(CCOC)CCN(Cc2ccc(C(=O)OC)cc2)CC1 | 106%
96 | CC(C)(C)NC(=O)NC(=O)COC(=O)Cc1ccc(Cl)cc1Cl | 103%
97 | O=C(NC(=S)Nc1cccc(-c2ccc(CO)o2)c1)c1cccs1 | 93.4%
98 | CCSc1sc(CC)cc1C=O | 107%
